We go through twelve molecules from PubChem BioAssay (NCATS).

Molecules are shown by their SMILES. Inconclusive results are not listed. Activity calls are given as the source filed them. Unless noted, calls come from the whole dose curve; as a rule, active = well fitted curve in the direction sought with a large enough effect; inconclusive = small, poorly fitted or top-dose-only effect, or another doubt; inactive = no such curve, though single readings can be large; an effect the other way counts as inactive or inconclusive.

In experiment [1] the target is ATP-dependent 6-phosphofructokinase (Trypanosoma brucei brucei) (UniProt O15648). As to the kind of experiment: qHTS Assay to Find Inhibitors of T. brucei phosphofructokinase: hit validation (AID 492961).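 Note: luminescence reports ADP formed as PFK phosphorylates fructose-6-phosphate with ATP; series mostly up to about 51 µM; % is set by controls: 0 for no effect and ±100 for the full control effect.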 The gist of the method:
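ADP-Glo luminescence read-out of ADP formed by 1.25 nM PFK from 0.1 mM ATP and 0.5 mM F6P (TEA pH 8.0, 45 min, RT). Compounds titrated; activity normalized to no-enzyme and full-enzyme controls.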

Experiment [2] in a line: Validation screen for small molecules that induce genotoxicity in human embryonic kidney (HEK293T) cells expressing luciferase-tagged ELG1 (AID 493106). Note: 0% is about no effect. The gist of the method:
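Cells were dispensed at 2,000 per well, then 23 nL compound or DMSO was pinned in. After 16 hr at 37 °C and 5% CO2, ONE-Glo reagent was added. Luciferase activity was measured following 30 min at room temperature.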

Experiment [3] concerns the target Thyrotropin-releasing hormone receptor (Homo sapiens) (UniProt P34981). As to the kind of experiment: qHTS for Small Molecule Agonists and Allosteric Enhancers of Human TRH Receptor: Validation Screen for Agonists (AID 493127;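 active = calcium activation more than 3 SD above the typical response in the agonist read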;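 note: intracellular calcium rise by fluo-8 fluorescence before TRH EC20 addition; 0% is about no effect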). The note with it: TRH receptor agonist cell assay; at 2 µM; stronger effect = higher value. The gist of the method: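 Compounds are added by online pintool to dye-loaded TRHR cells while fluorescence is recorded every second. A rise in calcium signal during the agonist read marks activation; a later 10 nM TRH addition (EC20) serves the separate enhancer mode.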

Experiment [4] can be described thus: qHTS for Inhibitors of Cell Surface uPA Generation: Validation Assay (AID 493164).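 Note: RAW 264.7 macrophage cells exposed to compound for 18 h; 0% is about no effect.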 The gist of the method: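 ATP-Lite luminescence read-out: ATP remains high when uPA activity-dependent LF translocation into the cytoplasm is blocked. RAW 264.7 cells, 18 h compound exposure at 37 C; 7-point titration, 2.45 nM to 38.3 uM final.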
The target in experiment [5] is Galactokinase (Homo sapiens) (UniProt P51570). As to the kind of experiment: qHTS Validation Assay for Inhibitors of Human Galactokinase (GALK) (AID 493189). Note: 0% is about no effect. An outline of the steps: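 GALK (5 nM) with 35 uM ATP and 100 uM galactose in HEPES pH 8.0 with MgCl2, NaCl, DTT and BSA. Reaction ran 1 h at room temperature. Residual ATP read by Kinase-Glo Plus luminescence.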
Chain of Galactokinase (Homo sapiens) (P51570 whole entry, looked up): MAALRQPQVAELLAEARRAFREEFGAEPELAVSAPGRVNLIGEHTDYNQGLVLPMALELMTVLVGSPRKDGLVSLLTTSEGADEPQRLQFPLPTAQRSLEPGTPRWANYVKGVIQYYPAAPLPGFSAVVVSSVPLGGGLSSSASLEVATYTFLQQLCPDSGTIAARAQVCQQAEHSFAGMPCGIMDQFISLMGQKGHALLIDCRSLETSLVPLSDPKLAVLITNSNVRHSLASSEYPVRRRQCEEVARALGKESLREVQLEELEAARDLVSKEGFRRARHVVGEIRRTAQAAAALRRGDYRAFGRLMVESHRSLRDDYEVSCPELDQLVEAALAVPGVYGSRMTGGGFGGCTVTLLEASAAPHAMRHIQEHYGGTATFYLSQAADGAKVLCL

Experiment [6] can be described thus: Validation screen for small molecules that induce DNA re-replication in SW480 colon adenocarcinoma cells (AID 504364). Note: 0% is about no effect. An outline of the steps: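 Image-based qHTS: compounds were incubated with SW480 cells for 48 hr, nuclei stained with Hoechst, and per-nucleus fluorescence intensity scanned to flag cells with excess DNA content.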
Experiment [7] has as its target Peptidyl-prolyl cis-trans isomerase NIMA-interacting 1 (Homo sapiens) (UniProt Q13526). As to the kind of experiment: qHTS Validation Assay to Find Inhibitors of Pin1 (AID 504536; active = well fitted inhibition curve with a large enough effect in the polarisation, with a control signal flat, not every such curve was filed as active; the % refers to the polarisation;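 note: 0% = full Pin1 enzyme wells and -100% = no-enzyme wells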). The gist of the method: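 Fluorescence polarization competition: compounds (titration) displace HiFluor-488-labeled Pin1-1b peptide from Pin1 (0.3 uM final) in pH 7.5 HEPES buffer with DTT, 10 min at room temperature; %Activity normalized to no-enzyme wells, curves fitted.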

For experiment [8], the target named is Phosphoglycerate kinase, glycosomal (Trypanosoma brucei brucei) (UniProt P07378). As to the kind of experiment: qHTS Validation Assay to Find Inhibitors of Phosphoglycerate Kinase (AID 504547).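 Note: control wells lack PGK and mark full inhibition.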 An outline of the steps:
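Luminescence end-point (Kinase-Glo Plus, 10 min) after a 60 min room-temperature coupled reaction. GAPDH at 100nM final supplies 1,3-BPG to PGK. Buffer: 100mM TEA pH 7.6, 5mM MgCl2, 0.01% Tween-20. Wells lacking PGK served as controls.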

Experiment [9] addresses phosphoglycerate mutase (Leishmania major) (UniProt Q4Q090). The experiment in a line: qHTS Validation Assay to Find Inhibitors of Phosphoglycerate Mutase (AID 504548). Note: series mostly up to about 58 µM; % is set by controls: 0 for no effect and ±100 for the full control effect. An outline of the steps:
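Lm PGAM 1.25nM final; 100 mM TEA pH 7.6, 5 mM MgCl2, 0.01% Tween-20; 45 min RT; Kinase-GloPlus, 10 min; end-point luminescence. Enzyme-free wells as negative controls.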

Experiment [10] concerns the target Ubiquitin carboxyl-terminal hydrolase 1 (Homo sapiens) (UniProt O94782). The experiment in a line: Inhibitors of USP1/UAF1: Pilot qHTS (AID 504865). Note: nearly all actives have a fitted effect of over 35% in size. Note: potency is the fitted concentration of half-maximal effect. The gist of the method: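 USP1/UAF1 complex at 1 nM preincubated 15 min at room temperature with compound, then Ub-Rho substrate added at 150 nM final. Fluorescence (480/540 nm) read kinetically in 50 mM HEPES pH 7.8, 0.5 mM EDTA, 1 mM TCEP, 0.1 mg/ml BSA, 0.01% Tween-20.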

Experiment [11] can be described thus: qHTS for Inhibitors of ATXN expression: Validation of Cytotoxic Assay (AID 588349). Note: % is set by controls: 0 for no effect and ±100 for the full control effect. The gist of the method:
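Titrated compounds are added to cultured HEK293 cells, which are then held at 37 degrees C for 72 hr; loss of intracellular ATP, measured with CellTiter Glo, indicates toxicity.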

Experiment [12] can be described thus: qHTS for Inhibitors of ATXN expression: Validation (AID 588378). Note: series mostly up to about 57 µM; % is set by controls: 0 for no effect and ±100 for the full control effect; nearly all actives have a fitted effect of over 75% in size. The gist of the method: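 HEK293 cells carrying ATXN2-firefly luciferase reporter, treated with compound 24 h at 37 °C. Viability read first by CellTiter-Fluor (405/525 nm), then reporter expression by Bright-Glo luminescence; controls were a known ATXN2 expression inhibitor and a luciferase inhibitor.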

The target of experiment [13] is ATPase family AAA domain-containing protein 5 (Homo sapiens) (UniProt Q96QE3). As to the kind of experiment: Validation screen for small molecules that inhibit ELG1-dependent DNA repair in human embryonic kidney (HEK293T) cells expressing luciferase-tagged ELG1 (AID 493107).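 Note: cells co-treated with the DNA-damaging agent 5-fluorouridine alongside compound; series mostly up to about 46 µM; % is set by controls: 0 for no effect and ±100 for the full control effect; inhibitors lower the ELG1-luciferase luminescence signal; nearly all actives have a fitted effect of over 70% in size.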 An outline of the steps:
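Cells are dispensed in 1536-well format, then 5-fluorouridine and compound are pinned in. After a 16 hr incubation at 37 °C and 5% CO2, ONE-Glo is added and luciferase measured on a CCD imager.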

Experiment [14] concerns the target DNA dC->dU-editing enzyme APOBEC-3G (Homo sapiens) (UniProt Q9HC16). The experiment in a line: qHTS for inhibitors of Vif-A3G interactions: Validation (AID 588379). Note: 0% is about no effect. The gist of the method:
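Yellow fluorescence (Ex 488, Em 500-530) of Vif-coexpressing HeLa A3G-eYFP cells, scanned by Acumen cytometer, reports blocked A3G degradation. Cells plated at 700/well overnight at 37 deg C before compound addition, then a further overnight compound incubation at 37 deg C.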

A short description of experiment [15]: Nrf2 qHTS screen for inhibitors: Validation (AID 493153; active = well fitted inhibition curve with a large enough effect in the main read-out, with a control signal flat, not every such curve was filed as active). The settings on record: Potency: luciferase luminescence; viability change: measured here: cytotoxicity max response. The gist of the method: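 A549 ARE_Fluc, 5% FBS OPTI-MEM; cpd titration, 18-24 h, 37°C/5% CO2. Read 1: CellTiter-Fluor (Ex 405/Em 525), cytotox. Read 2: luciferase lum, Nrf2 activity.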

The target of experiment [16] is Estrogen receptor (Homo sapiens) (UniProt P03372). The experiment in a line: qHTS assay for small molecule antagonists of estrogen receptor alpha signaling (AID 588513; active = well fitted curve in the direction sought with a large enough effect in the signal ratio, with a control signal flat, not every such curve was filed as active; the % refers to the signal ratio; note: % is set by controls: 0 for no effect and ±100 for the full control effect). An outline of the steps: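 ER-alpha-UAS-bla GripTite HEK 293 cells in 2% charcoal/dextran-treated FBS medium; compounds titrated (1:2, duplicate), then stimulated with 0.5 nM 17-beta-estradiol for 18 h at 37C. CCF4 beta-lactamase fluorescence; Hill-fit IC50 and efficacy.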

Experiment [17] shares this target. The experiment in a line: qHTS assay for small molecule agonists of estrogen receptor alpha signaling (AID 588514; calls by dose curve;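 note: 0% = vehicle only and 100% = reference agonist; nearly all actives have a fitted effect of over 70% in size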). An outline of the steps: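 Efficacy is expressed against 20 nM 17-beta-estradiol (100%) and DMSO basal (0%); EC50 from Hill equation. Assay: beta-lactamase reporter in ER-alpha-UAS-bla HEK 293 cells, 18 h compound incubation, CCF4 detection.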
Experiment [18] has as its target Bile acid receptor (Homo sapiens) (UniProt Q96RI1). The experiment in a line: qHTS assay for small molecule antagonists of farnesoid X receptor signaling (AID 588526; calls by dose curve; note: % is set by controls: 0 for no effect and ±100 for the full control effect). An outline of the steps:
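Beta-lactamase reporter antagonist mode: HEK293T FXR-UAS-bla cells, titrated compound, CDCA stimulation, 16 h 37 C, CCF4 dye 2 h RT. Data normalized to CDCA 50 uM and DMSO; Hill-fit IC50.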

Chain of ATP-dependent 6-phosphofructokinase (Trypanosoma brucei brucei) (O15648 whole entry, looked up): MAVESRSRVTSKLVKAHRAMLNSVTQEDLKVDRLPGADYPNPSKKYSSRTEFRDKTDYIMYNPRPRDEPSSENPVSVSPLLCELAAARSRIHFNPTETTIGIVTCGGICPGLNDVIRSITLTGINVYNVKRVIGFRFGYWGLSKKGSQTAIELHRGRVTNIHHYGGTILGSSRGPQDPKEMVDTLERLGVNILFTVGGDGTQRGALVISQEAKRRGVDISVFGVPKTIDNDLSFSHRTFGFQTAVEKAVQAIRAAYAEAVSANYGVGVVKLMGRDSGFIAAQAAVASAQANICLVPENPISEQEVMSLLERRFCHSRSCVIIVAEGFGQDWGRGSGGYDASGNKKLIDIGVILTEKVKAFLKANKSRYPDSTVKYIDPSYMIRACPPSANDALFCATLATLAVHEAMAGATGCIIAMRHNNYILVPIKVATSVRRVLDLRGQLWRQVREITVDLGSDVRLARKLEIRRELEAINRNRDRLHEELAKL
Chain of Ubiquitin carboxyl-terminal hydrolase 1 (Homo sapiens) (O94782 whole entry, looked up): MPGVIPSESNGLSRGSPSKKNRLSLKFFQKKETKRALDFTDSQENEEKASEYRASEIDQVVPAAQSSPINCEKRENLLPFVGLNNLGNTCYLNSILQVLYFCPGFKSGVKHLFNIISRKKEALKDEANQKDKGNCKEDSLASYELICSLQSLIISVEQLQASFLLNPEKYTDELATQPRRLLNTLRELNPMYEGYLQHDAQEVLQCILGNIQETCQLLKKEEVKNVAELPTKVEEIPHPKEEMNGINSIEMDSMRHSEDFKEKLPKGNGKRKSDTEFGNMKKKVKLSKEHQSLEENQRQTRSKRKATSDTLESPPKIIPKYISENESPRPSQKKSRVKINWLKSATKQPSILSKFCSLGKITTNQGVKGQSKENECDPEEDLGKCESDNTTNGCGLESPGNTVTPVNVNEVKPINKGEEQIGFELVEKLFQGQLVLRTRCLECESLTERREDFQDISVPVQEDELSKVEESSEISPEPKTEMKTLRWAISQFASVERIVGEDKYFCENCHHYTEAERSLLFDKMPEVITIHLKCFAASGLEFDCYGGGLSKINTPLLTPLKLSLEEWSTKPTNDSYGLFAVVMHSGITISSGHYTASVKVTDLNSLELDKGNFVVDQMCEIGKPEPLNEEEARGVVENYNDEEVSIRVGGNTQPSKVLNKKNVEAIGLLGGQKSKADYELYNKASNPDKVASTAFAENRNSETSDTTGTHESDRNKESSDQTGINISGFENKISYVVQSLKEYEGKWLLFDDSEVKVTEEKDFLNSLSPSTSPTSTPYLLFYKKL
Chain of Peptidyl-prolyl cis-trans isomerase NIMA-interacting 1 (Homo sapiens) (Q13526 whole entry, looked up): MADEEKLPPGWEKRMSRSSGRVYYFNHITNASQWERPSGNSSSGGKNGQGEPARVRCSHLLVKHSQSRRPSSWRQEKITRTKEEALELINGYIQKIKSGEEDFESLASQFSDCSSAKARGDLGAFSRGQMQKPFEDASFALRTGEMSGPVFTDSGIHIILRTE
Chain of ATPase family AAA domain-containing protein 5 (Homo sapiens) (Q96QE3 whole entry, looked up, the tested form may be a part): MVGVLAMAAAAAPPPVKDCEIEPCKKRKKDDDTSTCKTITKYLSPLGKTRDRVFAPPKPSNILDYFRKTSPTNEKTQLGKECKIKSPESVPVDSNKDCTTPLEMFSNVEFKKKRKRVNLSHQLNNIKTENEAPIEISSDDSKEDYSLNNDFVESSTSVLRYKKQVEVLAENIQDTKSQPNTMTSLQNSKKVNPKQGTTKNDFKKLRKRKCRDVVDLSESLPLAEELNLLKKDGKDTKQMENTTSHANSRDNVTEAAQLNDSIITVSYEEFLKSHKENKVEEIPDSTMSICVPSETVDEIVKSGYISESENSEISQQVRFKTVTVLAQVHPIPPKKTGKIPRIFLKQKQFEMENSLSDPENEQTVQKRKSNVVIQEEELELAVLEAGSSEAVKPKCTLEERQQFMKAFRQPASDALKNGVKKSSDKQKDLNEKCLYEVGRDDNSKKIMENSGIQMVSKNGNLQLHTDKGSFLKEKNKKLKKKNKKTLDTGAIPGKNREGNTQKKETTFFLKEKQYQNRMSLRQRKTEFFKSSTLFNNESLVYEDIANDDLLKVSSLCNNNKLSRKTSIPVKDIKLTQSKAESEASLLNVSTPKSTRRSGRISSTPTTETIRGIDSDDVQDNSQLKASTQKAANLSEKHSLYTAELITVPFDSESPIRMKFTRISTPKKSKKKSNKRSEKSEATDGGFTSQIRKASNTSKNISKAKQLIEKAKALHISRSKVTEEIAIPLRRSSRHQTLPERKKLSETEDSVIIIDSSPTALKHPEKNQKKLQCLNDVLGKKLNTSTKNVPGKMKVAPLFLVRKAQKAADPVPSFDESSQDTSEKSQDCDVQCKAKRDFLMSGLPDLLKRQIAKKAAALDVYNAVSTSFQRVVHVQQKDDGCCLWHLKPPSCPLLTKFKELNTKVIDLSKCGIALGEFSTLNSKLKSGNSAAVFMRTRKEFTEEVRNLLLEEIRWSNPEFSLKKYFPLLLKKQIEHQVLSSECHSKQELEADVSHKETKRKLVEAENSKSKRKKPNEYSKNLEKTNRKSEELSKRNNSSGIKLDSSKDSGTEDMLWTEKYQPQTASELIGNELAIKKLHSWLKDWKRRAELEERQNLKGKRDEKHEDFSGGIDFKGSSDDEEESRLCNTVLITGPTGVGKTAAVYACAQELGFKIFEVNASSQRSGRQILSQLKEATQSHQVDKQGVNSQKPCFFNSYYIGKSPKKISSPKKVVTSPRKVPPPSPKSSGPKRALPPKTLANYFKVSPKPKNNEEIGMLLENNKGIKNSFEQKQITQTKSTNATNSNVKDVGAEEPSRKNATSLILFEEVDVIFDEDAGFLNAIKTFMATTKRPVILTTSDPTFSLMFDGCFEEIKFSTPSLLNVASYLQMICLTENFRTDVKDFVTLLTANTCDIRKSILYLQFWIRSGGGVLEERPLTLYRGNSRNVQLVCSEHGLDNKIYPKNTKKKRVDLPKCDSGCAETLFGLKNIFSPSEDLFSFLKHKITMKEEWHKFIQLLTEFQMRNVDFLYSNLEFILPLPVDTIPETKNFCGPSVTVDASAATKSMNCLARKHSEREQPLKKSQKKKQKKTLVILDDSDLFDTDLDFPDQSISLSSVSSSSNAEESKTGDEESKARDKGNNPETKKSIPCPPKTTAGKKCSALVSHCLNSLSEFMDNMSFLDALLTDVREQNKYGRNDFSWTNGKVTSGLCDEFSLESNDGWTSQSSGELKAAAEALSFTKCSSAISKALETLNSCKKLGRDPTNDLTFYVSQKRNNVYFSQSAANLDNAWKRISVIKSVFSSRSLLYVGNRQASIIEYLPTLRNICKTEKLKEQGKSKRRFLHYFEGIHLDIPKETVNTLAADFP
Chain of phosphoglycerate mutase (Leishmania major) (Q4Q090 1-553): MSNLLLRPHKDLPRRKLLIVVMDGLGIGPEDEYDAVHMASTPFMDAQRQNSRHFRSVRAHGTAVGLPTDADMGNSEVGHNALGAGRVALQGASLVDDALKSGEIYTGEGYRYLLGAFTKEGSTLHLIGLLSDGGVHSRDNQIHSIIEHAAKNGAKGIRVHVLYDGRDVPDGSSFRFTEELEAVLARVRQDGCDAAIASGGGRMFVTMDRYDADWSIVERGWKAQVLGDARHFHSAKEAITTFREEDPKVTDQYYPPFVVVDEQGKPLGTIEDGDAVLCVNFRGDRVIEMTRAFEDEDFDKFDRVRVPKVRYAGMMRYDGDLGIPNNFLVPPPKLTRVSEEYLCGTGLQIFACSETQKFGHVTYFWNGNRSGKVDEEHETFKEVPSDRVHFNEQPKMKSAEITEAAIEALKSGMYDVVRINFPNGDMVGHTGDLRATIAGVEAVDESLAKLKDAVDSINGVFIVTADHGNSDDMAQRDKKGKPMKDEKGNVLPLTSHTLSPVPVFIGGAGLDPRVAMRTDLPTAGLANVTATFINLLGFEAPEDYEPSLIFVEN
Chain of Phosphoglycerate kinase, glycosomal (Trypanosoma brucei brucei) (P07378 whole entry, looked up): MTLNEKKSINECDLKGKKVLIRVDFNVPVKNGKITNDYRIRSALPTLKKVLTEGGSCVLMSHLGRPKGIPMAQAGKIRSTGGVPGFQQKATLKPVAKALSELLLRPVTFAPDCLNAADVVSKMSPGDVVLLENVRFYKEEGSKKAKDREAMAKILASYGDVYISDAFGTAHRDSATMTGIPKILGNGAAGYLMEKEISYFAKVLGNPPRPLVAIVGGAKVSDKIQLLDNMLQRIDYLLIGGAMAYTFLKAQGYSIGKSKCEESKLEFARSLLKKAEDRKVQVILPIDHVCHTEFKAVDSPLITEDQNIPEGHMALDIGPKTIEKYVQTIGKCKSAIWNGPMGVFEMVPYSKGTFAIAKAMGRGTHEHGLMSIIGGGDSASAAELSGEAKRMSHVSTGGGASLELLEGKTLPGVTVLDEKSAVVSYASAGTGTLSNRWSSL
Chain of DNA dC->dU-editing enzyme APOBEC-3G (Homo sapiens) (Q9HC16 whole entry, looked up): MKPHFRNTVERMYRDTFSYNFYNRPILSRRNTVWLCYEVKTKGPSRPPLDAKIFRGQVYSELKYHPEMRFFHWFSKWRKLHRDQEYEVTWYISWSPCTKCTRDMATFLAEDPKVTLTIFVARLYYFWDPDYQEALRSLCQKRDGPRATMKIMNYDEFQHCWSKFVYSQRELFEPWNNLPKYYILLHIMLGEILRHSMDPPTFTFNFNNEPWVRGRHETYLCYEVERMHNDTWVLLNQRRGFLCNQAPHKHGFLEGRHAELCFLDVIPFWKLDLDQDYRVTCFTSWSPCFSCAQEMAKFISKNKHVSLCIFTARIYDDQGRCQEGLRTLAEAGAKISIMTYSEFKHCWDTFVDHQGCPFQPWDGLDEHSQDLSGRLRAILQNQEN

`C[C@]12CCC(=O)C=C1CC[C@@H]1[C@@H]2CC[C@@]2(C)[C@H]1CC[C@]2(O)C(=O)CO`: the result in [1], in experiment [4], in [5], in [6], in experiment [7] and in experiment [8] was inactive. In addition, in experiment [9], the outcome was inactive. Besides, the Potency result in [2], in experiment [10], in experiment [11] and in [12] was “inactive” each time. The activation in experiment [3] was 0.188% (inactive).

`OC(CCN1CCCCC1)(c1ccccc1)C1CCCCC1` (stereo unspecified): the call in [1], in [5], in experiment [6], in experiment [7] and in [9] was inactive. Also, the Potency entry in experiment [2], in experiment [13] and in experiment [10] was “inactive” each time.

Turning to `Cc1cc(C)c(/C=C2\C(=O)Nc3ccccc32)[nH]1`, the outcome in experiment [1], in experiment [5], in experiment [6] and in experiment [9] was inactive. The Potency result in experiment [2] is “inactive”. The Potency in experiment [10] is 7.52 µM (active).

As to `Cc1ccc(=O)n(-c2ccccc2)c1`, the result in experiment [1], in experiment [4], in experiment [5], in [6], in experiment [7] and in experiment [8] was inactive. Moreover, the result in [9] and in [14] was inactive. Besides, the Potency entry in [2], in experiment [13], in experiment [10], in experiment [11] and in experiment [12] was “inactive” each time.

For `CCN(CC)CCNC(=O)c1ccc(NC(C)=O)cc1`, the result in [1], in experiment [4], in experiment [5], in [6], in experiment [7] and in [8] was inactive. Moreover, in experiment [9], the molecule was classed as inactive. The Potency entry in experiment [2], in experiment [13], in experiment [10], in [11] and in experiment [12] was “inactive” each time.

For `NC(=O)c1cn(Cc2c(F)cccc2F)nn1`, the molecule was called inactive in experiment [1], in [4], in experiment [7], in [8] and in experiment [9]. In addition, the Potency entry in experiment [2], in experiment [13], in experiment [15], in experiment [10] and in [11] was “inactive” each time. Further, the viability change in [15] was -8.96%.

For `CC(C)[N+](C)(CCOC(=O)C1c2ccccc2Oc2ccccc21)C(C)C`, the outcome in [1], in experiment [4], in experiment [5], in experiment [6], in experiment [7] and in experiment [9] was inactive. The Potency entry in [2], in experiment [10], in experiment [11] and in [12] was “inactive” in each case.

On to `C#CCN(C)CCCOc1ccc(Cl)cc1Cl`, for which the result in experiment [1], in [4], in [5], in experiment [6], in experiment [8] and in experiment [9] was inactive. Further, the Potency entry in experiment [2], in experiment [10], in experiment [11] and in [12] was “inactive” in each case. Moreover, the activation in [3] was -5.81% (inactive).

Take `CN(C)CCCN1c2ccccc2Sc2ccc(C(F)(F)F)cc21`: the result in experiment [1], in [5], in [7], in experiment [8] and in [9] was inactive. Also, the Potency result in experiment [2] and in experiment [15] was “inactive” each time. The viability change in experiment [15] was found to be 0.635%.

With `CN(C)C/C=C(/c1ccc(Br)cc1)c1cccnc1`, the outcome in [1], in [5], in experiment [6], in experiment [7], in [8] and in experiment [9] was inactive. Also, the Potency entry in [2], in experiment [13], in experiment [15], in experiment [10] and in experiment [11] was “inactive” in each case. Moreover, the viability change in [15] was found to be 11.1%.

`CC(C)(Oc1ccc(CCNC(=O)c2ccc(Cl)cc2)cc1)C(=O)O`: the outcome in [1], in experiment [7], in experiment [9], in experiment [16] and in [18] was inactive. The Potency result in experiment [2], in experiment [13], in experiment [15], in [10], in [11] and in [12] was “inactive” throughout. Also, the Potency entry in experiment [17] was “inactive”. In addition, the viability change in [15] was found to be 5.14%.

Consider `Cc1nc2sccn2c(=O)c1CCN1CCC(=C(c2ccc(F)cc2)c2ccc(F)cc2)CC1`, for which the molecule was classed as inactive in experiment [1], in [5], in [6], in experiment [7], in [8] and in [9]. In addition, the Potency entry in experiment [2], in experiment [15] and in experiment [11] was “inactive” in each case. Besides, the viability change in experiment [15] is -8.03%.
